# Assay outcomes deposited in PubChem by National Center for Advancing Translational Sciences (NCATS).
# ALOX12 inhib: 12-hLO (ALOX12) enzyme inhibition; AID 1452; P18054; 150,000 compounds, 0.12% hits; Potency, µM (top dose mostly 57.1 µM), inactives show at the top dose activity change, negative = inhibition, actives largely listed as inhibitors; purified 12-hLO, xylenol orange hydroperoxide absorbance; also: potency is read from the fitted curve at half-maximal effect; nearly all actives have a fitted effect of over 55% in size
#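 Hydroperoxide output read as Fe(III)-xylenol orange absorbance, 573-to-405 nm ratio, after 30 min reaction with 40 uM arachidonic acid. Enzyme: 150 nM purified human 12hLO, 15 min compound preincubation; 25 mM Hepes pH 7.0, room temperature.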
# IMPase cell inh: membrane-permeable compound that blocks inositol monophosphatase. P97697. CHO-M1 cells, IP1 accumulation, HTRF TR-FRET ratio. inhibition (IP1 accumulation), % at 46.1 µM. 120,000 tested, under 10 active; active = well fitted curve in the direction sought with a large enough effect in the signal ratio, not every such curve was filed as active; inconclusive = small, poorly fitted or top-dose-only effect, or a change in a side signal; inactive = no such curve, though single readings can be large or run the other way; the % refers to the signal ratio;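 also: cells stimulated with carbachol in lithium chloride buffer; plate controls were DMSO basal wells for no effect and reference inhibitor wells for full effect; higher means more IMPase inhibition seen as more IP1 and lower FRET ratio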
# Target sequence (P97697 whole entry, looked up): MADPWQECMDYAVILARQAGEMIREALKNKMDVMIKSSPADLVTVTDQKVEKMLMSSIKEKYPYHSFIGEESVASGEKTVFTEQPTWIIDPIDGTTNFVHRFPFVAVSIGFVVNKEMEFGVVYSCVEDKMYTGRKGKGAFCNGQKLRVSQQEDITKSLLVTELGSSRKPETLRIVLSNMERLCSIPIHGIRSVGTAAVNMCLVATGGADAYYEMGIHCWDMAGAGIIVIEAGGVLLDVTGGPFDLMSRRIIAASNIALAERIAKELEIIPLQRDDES
#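 The IP-One HTRF competitive assay in carbachol-stimulated CHO-M1 cells quantifies cellular IP1. Compounds spanned up to 46 uM final, and activity is expressed as AC50 from concentration-response fits of the ratio and donor data.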
# PNC assembly inh: blocks assembly of the perinucleolar compartment | activity change (PNC), negative = inhibition, % at 10 µM | PC3M PTB-GFP, PNC prevalence imaging, 16 h; hits give low values | 140,000 compounds, 3.1% hits | AID 2417;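 active = readout at or below -70, meaning at least 70% loss of cells showing the perinucleolar compartment, a nuclear body marking cancer cells; inconclusive = readout between -30 and a set limit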;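 also: plate controls were DMSO wells for no effect and camptothecin positive control wells for full effect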
#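 PC3M cells stably expressing PTB-GFP, 750–1000 cells/well, treated 16 h at 37 °C with compound (23 nl of library stock), in duplicate. After paraformaldehyde fixation and Hoechst stain, imaged at 20x; PNC prevalence scored by image analysis.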
# IMPase Li inh: cell-permeable IMPase inhibitors with lithium potentiation; 210,000 compounds, 0.35% hits; AID 1457; CHO-M1 cells, IP1 TR-FRET (IP-One), carbachol + lithium; Potency, µM (highest dose often 59.4 µM), inactives show at the top dose activity, negative = IMPase inhibition, most hits filed as inhibitors;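 also: IP1 builds up when IMPase is blocked and the TR-FRET signal falls; potency is read from the fitted curve at half-maximal effect; plate controls were basal vehicle for no effect and high inhibitor control for full effect; nearly all actives have a fitted effect of over 50% in size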
#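 Lithium-sensitised IP1 accumulation assay; M1-expressing CHO cells treated 30 min at 37C with compound. Competitive antibody detection by time-resolved FRET followed a 10 min room-temperature lysis step.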
# HPGD inh: HPGD (human) dehydrogenase inhibition | purified HPGD, NADH fluorescence kinetic, PGE2 substrate | Potency, µM, inactives show at the highest dose activity change, negative = inhibition, most hits filed as inhibitors | 150,000 compounds, 4.3% hits | AID 894; active = well fitted inhibition curve with a large enough effect, not every such curve was filed as active; inconclusive = small, poorly fitted or top-dose-only effect, or another doubt; inactive = no such curve, though single readings can be large or run the other way; also: potency is read from the fitted curve at half-maximal effect
#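 20 nM HPGD preincubated 15 min at room temperature with compound in 50 mM Tris-HCl pH 8, 0.01% Tween 20. Started with 1 mM NAD+ and 30 uM prostaglandin E2; NADH fluorescence (360/450 nm) read 5 times over 30-s intervals, last minus first.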
# ALDH1A1 inh: ALDH1A1 (human) enzyme inhibition; P00352; Purified ALDH1A1, NADH fluorescence, propionaldehyde substrate; 220,000 compounds, 7.3% hits; Potency, µM (doses to about 75.3 µM), for inactives: top-dose activity, negative = inhibition, hits mostly inhibitors; AID 1030; active = well fitted inhibition curve with a large enough effect, not every such curve was filed as active; inconclusive = small, poorly fitted or top-dose-only effect, or another doubt; inactive = no such curve, though single readings can be large or run the other way;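 also: potency is read from the fitted curve at half-maximal effect; plate controls were no enzyme wells and a reference inhibitor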
# Target sequence (P00352 whole entry, looked up): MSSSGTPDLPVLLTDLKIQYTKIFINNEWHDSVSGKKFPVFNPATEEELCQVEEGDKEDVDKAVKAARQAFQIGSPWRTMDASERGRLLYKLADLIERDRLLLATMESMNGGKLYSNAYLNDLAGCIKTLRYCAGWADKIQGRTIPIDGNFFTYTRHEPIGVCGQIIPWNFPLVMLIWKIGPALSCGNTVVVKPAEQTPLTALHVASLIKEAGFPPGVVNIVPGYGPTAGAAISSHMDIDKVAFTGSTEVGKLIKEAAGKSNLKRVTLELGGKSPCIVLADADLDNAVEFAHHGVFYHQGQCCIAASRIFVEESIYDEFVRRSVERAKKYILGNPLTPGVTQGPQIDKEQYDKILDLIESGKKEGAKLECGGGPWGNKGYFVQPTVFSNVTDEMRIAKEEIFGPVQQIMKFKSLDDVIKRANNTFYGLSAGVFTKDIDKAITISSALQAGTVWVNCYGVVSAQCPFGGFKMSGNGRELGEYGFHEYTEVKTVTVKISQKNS
# * marks the source's active call; other numbers are inactive results; ? = inconclusive; / = no result given; [ ] = dose if it differs, or a comment. Sampled rows, rich in hits. Any-hit rate of the full collection: about 11%. Unless noted, calls follow the shape of the dose curve; as a rule, active = well fitted curve in the direction sought with a large enough effect; inconclusive = small, poorly fitted or top-dose-only effect, or another doubt; inactive = no such curve, though single readings can be large; an effect the other way counts as inactive or inconclusive. Unless noted, % is scaled to controls: 0 for no effect and ±100 for the full control effect.
SMILES,ALOX12 inhib,IMPase cell inh,PNC assembly inh,IMPase Li inh,HPGD inh,ALDH1A1 inh
Cc1c(NS(=O)(=O)c2ccc(N3CCCCC3)c([N+](=O)[O-])c2)c(=O)n(-c2ccccc2)n1C,-0.5%,/,14.4,3.9%,-4.1%,-3.1%
Cc1ccc(N/C=C2\C(=O)C3(C)CCC2C3(C)C)cc1C (stereo not given),/,/,/,-0.6%,/,14.1µM*
CO/N=C1/[C@H]2O[C@@H]2[C@@H](O)[C@H]2[C@H]1CCn1c(=O)n(-c3ccccc3)c(=O)n12,/,/,/,/,/,-5.8%[13.5 µM]
COc1ccccc1/C=C/C=N/n1c(C2CCCCC2)n[nH]c1=S,-21.0%,10.5,5.4,23.5%,7.08µM*,?
CCCCCC(=O)N1CCN(CCN=CC2=C(O)CC(c3ccc(OC)cc3)CC2=O)CC1 (stereo not given),-4.4%,-10.8,20.1,2.7%[38.3 µM],-16.9%,?
O=C(NCCO)c1ccc(Cc2nc3ccccc3[nH]2)cc1,-0.5%,/,/,/,0.2%,8.5%
COc1ccc(C(=O)/C=C2/c3ccccc3CC(C)(C)N2C)cc1OC,2.1%,/,-2.8,-1.7%,-9.5%,23.8µM*
COc1ccc(NC(=O)CCCSc2nc(-c3ccco3)cc(C(F)(F)F)n2)cc1,/,-9.3,/,/,/,/
CCc1nnc(NC(=O)CSc2nnnn2-c2cccc(C(=O)OC)c2)s1,1.4%,-6.6,11.9,13.4%[38.3 µM],14.1µM*,?
O=C(N/N=C/c1c(Cl)cccc1Cl)c1ccccc1F,1.9%,/,-84.1*,3.0%,-19.4%,1.5%
C(=N\n1cnnc1)/c1cn(Cc2ccccc2)c2ccccc12,-4.2%,5.9,-4.8,-0.3%[38.3 µM],-17.9%,12.6µM*
CC(C)C(C)(C)C(C)(C)C(C)(C)S,0.1%,/,/,7.3%,-2.3%,?
CC(C)CN1C(=O)/C(=C(/C#N)C(=O)NC2CCCCC2)c2ccccc21,/,/,/,21.2%,/,5.01µM*
COC(=O)c1c(C)nc(C)c(C(=O)OC)c1-c1ccc(OC)c(OC)c1,/,/,/,6.6%,/,15.9%
CC(NC(=S)Nc1ccccc1Cl)C(c1ccccc1)N1CCOCC1 (stereo not given),-3.7%,/,14.9,10.4%,-6.5%,28.2µM*
O=C(Nc1cccnc1)c1ccccc1-c1nc(-c2ccccc2F)no1,5.7%,3.7,-25.5,34.2%[38.3 µM],0.9%,11.2µM*
c1cncc(-c2nnc(SCc3cccc4ccccc34)o2)c1,-1.8%,-0.8,?,8.5%[38.3 µM],25.1µM*,-3.0%
Cc1nc(SCC(=O)Nc2c(C)n(C)n(-c3ccccc3)c2=O)n[nH]1,-1.7%,5.2,?,3.7%,-14.9%,14.1µM*
O=C(O)Cn1cc(/C=C/[N+](=O)[O-])c2ccccc21,/,/,/,0.8%,/,-10.8%
O=C(NCc1ccco1)c1csc(Nc2ccccc2Cl)n1,-3.0%,-5.0,-117.3*,8.3%,15.8µM*,?
Cc1ccc(NC(=O)c2ccc([N+](=O)[O-])o2)cc1S(=O)(=O)N1CCOCC1,/,/,/,4.4%,/,?
CO[C@H]1COC(=O)[C@H](C)COC(=O)C/C=C\[C@@H](C)[C@H](OC)COC(=O)C/C=C\[C@@H]1C,/,/,/,/,/,3.3%[13.5 µM]
CCN1CCCC1CN(Cc1cc2ccc(C)c(C)c2[nH]c1=O)C(=O)Nc1ccccc1OC (stereo not given),-2.2%,-4.5,-3.3,3.6%[38.3 µM],-13.5%,12.6µM*
O=C1C=C(Nc2nc(C(=O)O)cc(=O)[nH]2)c2ccccc2C1=O,-6.1%[11.4 µM],/,/,-9.5%,-0.8%,-0.4%[13.5 µM]
Cn1c(COc2ccccc2)nnc1SCc1cc(=O)[nH]c2ccccc12,0.4%,5.0,-107.3*,5.2%,?,-4.3%
SMILES,ALOX12 inhib,IMPase cell inh,PNC assembly inh,IMPase Li inh,HPGD inh,ALDH1A1 inh
CC(=O)c1ccc(-n2c(SCC(=O)c3c[nH]c4ccccc34)nc3ccccc3c2=O)cc1,1.9%,?,?,-23.2%,28.2µM*,17.2%
CCOc1cccc(N2C(=O)CC(N3CCN(c4nc5ccccc5s4)CC3)C2=O)c1 (stereo not given),0.7%,16.1,?,29.0%[38.3 µM],-4.0%,-13.1%
CC1(C)[C@@H]2CC[C@]1(C)[C@@H](OC(=O)CSC#N)C2,-0.9%[11.4 µM],/,/,-0.6%,-10.9%,1.78µM*
O=C(COC(=O)c1cc(-c2ccco2)nc2ccccc12)NCc1ccc2c(c1)OCO2,-7.2%,2.6,-100.0*,2.0%,?,?
O=C(NCC1CCCO1)c1ccc2nc(N3CCCCC3)sc2c1 (stereo not given),0.0%,1.2,86.4,11.3%,?,?
Cc1c(C(=O)c2ccc(N(C)C)cc2)c2ccccn2c1CCC#N,/,/,/,-4.7%,/,15.8µM*
CC/C(O)=C1\C(=O)CC(c2ccccc2)CC1=NCCc1c(C)[nH]c2ccc(C)cc12 (stereo not given),0.3%,/,-13.7,7.2%,-5.5%,2.3%
CCC(CC)C(=O)Nc1cccc(C(=O)Nc2ccc(S(N)(=O)=O)cc2)c1,/,/,/,20.0%,/,-3.9%
CSc1ccccc1NS(=O)(=O)c1ccccc1,-1.4%,0.8,-29.4,-6.8%[38.3 µM],-8.4%,8.91µM*
Cn1c(=O)c(CCc2ccccc2)nc2cnc(N3CCOCC3)nc21,/,/,/,-9.2%,/,?
COCCNC(=S)NN(c1ccccc1)c1ccccc1,/,/,/,9.7%,/,31.6µM*
CN(C)Cc1cc(C(C)(C)C)cc(CNC2CCCCC2)c1O,3.2%[11.4 µM],/,/,28.9%,-9.0%,1.3%[13.5 µM]
CCOC(=O)c1cc(-c2ccccc2)nn1-c1ccccn1,3.5%,13.0,?,55.3%[38.3 µM],-19.8%,12.6µM*
O=C(NCC1CCCO1)c1ccc(COc2ccc(Br)cc2)cc1 (stereo not given),3.0%,/,-19.2,8.6%,7.08µM*,?
COc1cccc(OC)c1C(=O)NC(=S)Nc1ccc2oc(=O)ccc2c1,-0.6%,7.5,-22.5,-20.6%,-8.3%,?
Oc1ccc(C2CNCc3sccc32)cc1O (stereo not given),/,/,/,13.5%,7.08µM*,?
Cc1ccc(OCCCCNC(C)(C)C)c([N+](=O)[O-])c1,-11.5%,6.7,-24.6,5.2%,-4.0%,12.6µM*
C/C(=N\NC(=S)NC1CCCCC1)c1ccc(O)cc1,/,/,/,0.4%,/,14.1µM*
CCSc1ccccc1C(=O)NCc1cccnc1,/,/,/,9.9%,/,?
Cc1cc(NC(=O)Nc2ccc(F)cc2)no1,2.1%,-0.9,-3.0,-7.6%[38.3 µM],-13.5%,?
C=C(C(C)=O)C(O)c1cccc(OC)c1 (stereo not given),/,/,/,-3.1%,-10.2%,14.8%
COc1ccc(Cn2nnnc2C(c2cc3cc(C)ccc3[nH]c2=O)N2CCOCC2)cc1 (stereo not given),-24.7%,-6.9,?,-11.1%[38.3 µM],?,?
O=C(O)C/C(=C\c1ccco1)C(=O)O,3.9%[11.4 µM],/,/,-6.3%,-10.3%,8.3%[13.5 µM]
